Among the data in PubChem BioAssay (EPA / NIEHS) are outcome and AC50 values, retold here.

“And” between values parts separate entries of the source, which are not always exact repeats. Identical values can stand only once. Records with an inconclusive call do not appear. The source made the active and inactive calls. Rule for the calls: active = hit-call score of the fitted dose curve at least 0.9, where 1 is the maximum; inconclusive = response in the unintended direction; inactive = score below 0.9.

In assay [1] the target is human Colony Stimulating Factor 1 Receptor (CSF1R), CSF1R (gene 1436) (UniProt P07333). Nature of the assay: NVS_ENZ_hCSF1R: NovaScreen (NVS) Enzymatic Assay for human Colony Stimulating Factor 1 Receptor (CSF1R) (AID 2283150). Summed up:
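Compounds screened in duplicate at 25 uM, then concentration-response (top 50 uM) for those passing threshold such as 30% inhibition; recombinant CSF1R activity measured 1 h post-dosing via fluorescent substrate/product mobility-shift separation, loss of signal versus DMSO.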

For assay [2], the target named is Glycogen synthase kinase-3 beta (Homo sapiens) (UniProt P49841). Nature of the assay: NVS_ENZ_hGSK3b: NovaScreen (NVS) Enzymatic Assay for human Glycogen Synthase Kinase-3 beta (GSK3b) (AID 2283165). Summed up: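 Recombinant enzyme with specific fluorescent substrate, 1 h, product separated by electrophoretic mobility shift. Primary duplicate screen at 25 uM; actives (e.g. 30% inhibition) followed in singleton concentration-response to 50 uM. Signal loss fitted versus DMSO.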

The target of assay [3] is human MAP Kinase-Activated Protein Kinase 2 (MAPKAPK2), MAPKAPK2 (gene 9261) (UniProt P49137). As to the kind of experiment: NVS_ENZ_hMAPKAPK2: NovaScreen (NVS) Enzymatic Assay for human MAP Kinase-Activated Protein Kinase 2 (MAPKAPK2) (AID 2283178). Summed up: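 Chemicals screened in duplicate at 25 uM, then to 50 uM top concentration in concentration-response, against recombinant human MAPKAPK2; substrate conversion read 1 hr post-dosing by fluorescence after electrophoretic mobility-shift separation, loss-of-signal relative to DMSO.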

For another assay, the target named is CDK2 (gene 1017) (UniProt P24941). As to the kind of experiment: NVS_ENZ_hCDK2: NovaScreen (NVS) Enzymatic Assay for human Cyclin-Cependent Kinase 2 (CDK2) (AID 2283144). Summed up:
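Compounds screened in duplicate at 25 uM, then in singleton concentration-response to a maximum of 50 uM, against recombinant CDK2; kinase activity read 1 hr after dosing by fluorescence with mobility-shift separation of substrate and product.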

Assay [4] has as its target human FYN Proto-Oncogene, Src family Tyrosine Kinase (Fyn), FYN (gene 2534) (UniProt P06241). Nature of the assay: NVS_ENZ_hFyn: NovaScreen (NVS) Enzymatic Assay for human FYN Proto-Oncogene, Src family Tyrosine Kinase (Fyn) (AID 2283161). Summed up: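 Cell-free kinase activity read by fluorescence after mobility-shift separation of substrate and product, 1 h post-dose. Initial single concentration 25 uM in duplicate, then concentration-response follow-up; DMSO baseline.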

Assay [5] addresses human c-Jun N-terminal Kinases (JNK2), MAPK9 (gene 5601) (UniProt P45984). Nature of the assay: NVS_ENZ_hJNK2: NovaScreen (NVS) Enzymatic Assay for human c-Jun N-terminal Kinases (JNK2) (AID 2283171). Summed up: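 Chemicals first tested in duplicate at 25 uM, then in singleton concentration series up to 50 uM, against extracted JNK2 enzyme. Activity loss read by fluorescence with mobility-shift separation 1 h post-dose; DMSO baseline.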

For assay [6], the target named is Mitogen-activated protein kinase 3 (Homo sapiens) (UniProt P27361). Nature of the assay: NVS_ENZ_hMAPK3: NovaScreen (NVS) Enzymatic Assay for human Mitogen-Activated Protein Kinase 3 (MAPK 3) (AID 2283177). Summed up: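 Chemicals were first tested in duplicate at 25 uM, with hits re-run as concentration series (max 50 uM). Recombinant enzyme activity, measured 1 h post-dose in a cell-free format, was read by fluorescence/mobility shift relative to DMSO.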

For assay [7], the target named is human Caspase 4 (CASP4), CASP4 (gene 837) (UniProt P49662). As to the kind of experiment: NVS_ENZ_hCASP4: NovaScreen (NVS) Enzymatic Assay for human Caspase 4 (CASP4) (AID 2283143). Summed up: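 Compounds were first tested in duplicate at 25 uM, and hits were titrated singly to a 50 uM maximum. Recombinant protease from E. coli was read by fluorescence 2 h post-dose, and activity loss was fitted against the DMSO baseline.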

Assay [8] has as its target human Caspase 8 (CASP8), CASP8 (gene 841) (UniProt Q14790). Nature of the assay: NVS_ENZ_hCASP8: NovaScreen (NVS) Enzymatic Assay for human Caspase 8 (CASP8) (AID 2283146). Summed up: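 The primary screen tested compounds in duplicate at a single 25 uM concentration, with actives followed up in concentration series. Activity of recombinant (E. coli) protease was measured by fluorescence 1 h post-dose, as signal loss against DMSO.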

For assay [9], the target named is Histone deacetylase 3 (Homo sapiens) (UniProt O15379). As to the kind of experiment: NVS_ENZ_hHDAC3: NovaScreen (NVS) Enzymatic Assay for human Histone Deacetylase 3 (HDAC3) (AID 2283163). Summed up:
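Cell-free enzyme format: loss of fluorescent product after mobility-shift separation, 1 h incubation, recombinant human HDAC3. Single 25 uM duplicate screen first, then concentration series to a 50 uM top for hits; DMSO as baseline.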

In assay [10] the target is Collagenase 3 (Homo sapiens) (UniProt P45452). Nature of the assay: NVS_ENZ_hMMP13: NovaScreen (NVS) Enzymatic Assay for human Matrix Metalloproteinase-13 (MMP13) (AID 2283182). Summed up: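 Recombinant MMP13 cleaving fluorescent substrate, cell-free, measured 1 h after dosing. Primary duplicate screen at 25 uM; actives tested in concentration-response up to 50 uM; loss of signal relative to DMSO.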

Assay [11] deals with human Esterase Plasma (ES), BCHE (gene 590) (UniProt P06276). Nature of the assay: NVS_ENZ_hES: NovaScreen (NVS) Enzymatic Assay for human Esterase Plasma (ES) (AID 2283157). Summed up:
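Human plasma-derived enzyme, cell-free, colorimetric readout at 0.25 h. Primary screen 25 uM in duplicate; hits (e.g. ≥30% inhibition) rerun singleton up to 50 uM. DMSO = negative control/baseline.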

The target in assay [12] is human Ephrin type-A Receptor 1 (EphA1), EPHA1 (gene 2041) (UniProt P21709). Nature of the assay: NVS_ENZ_hEphA1: NovaScreen (NVS) Enzymatic Assay for human Ephrin type-A Receptor 1 (EphA1) (AID 2283158).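 Note: activity is signal loss versus DMSO meaning EphA1 kinase inhibition.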 Summed up: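 Chemicals first tested in duplicate at 25 uM against recombinant EphA1 with a fluorescent substrate; those passing threshold went to singleton dose-response topping at 50 uM. Activity read 1 h later as mobility-shift fluorescence, loss of signal relative to DMSO.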

The target in assay [13] is human Dual Specificity Protein Phosphatase 3 (DUSP3), DUSP3 (gene 1845) (UniProt P51452). Nature of the assay: NVS_ENZ_hDUSP3: NovaScreen (NVS) Enzymatic Assay for human Dual Specificity Protein Phosphatase 3 (DUSP3) (AID 2283152). Summed up: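 Cell-free fluorescence-intensity enzyme activity assay with recombinant protein and substrate; loss of signal fitted relative to DMSO baseline. Primary screen in duplicate at 25 uM, actives then run in concentration series; measured 0 h after dosing.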

Assay [14] concerns the target human Elastase, ELANE (gene 1991) (UniProt P08246). Nature of the assay: NVS_ENZ_hElastase: NovaScreen (NVS) Enzymatic Assay for human Elastase (AID 2283153). Summed up:
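Concentration-response to 50 uM max, run singly for chemicals passing a threshold (e.g., 30% inhibition) in a duplicate 25 uM single-point screen. Neutrophil-derived human elastase, absorbance read-out of enzyme activity at 1.5 h; DMSO baseline.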

In assay [15] the target is human Casein Kinase 1-delta (CK1D), CSNK1D (gene 1453) (UniProt P48730). Nature of the assay: NVS_ENZ_hCK1D: NovaScreen (NVS) Enzymatic Assay for human Casein Kinase 1-delta (CK1D) (AID 2283148). Summed up: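 Recombinant human CK1-delta, cell-free; fluorescent substrate with electrophoretic mobility-shift separation of product, read 1 h after dosing. Single 25 uM duplicate screen, then concentration-response up to 50 uM; loss of signal vs DMSO.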

Assay [16] concerns the target human Matrix Metalloproteinase-7 (MMP7), MMP7 (gene 4316) (UniProt P09237). Nature of the assay: NVS_ENZ_hMMP7: NovaScreen (NVS) Enzymatic Assay for human Matrix Metalloproteinase-7 (MMP7) (AID 2283183). Summed up: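 Compounds first tested at 25 uM in duplicate, then at up to 50 uM in concentration series if active. Protease activity measured by fluorescence intensity 1 h after dosing, with fitting relative to DMSO.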

Chain of human Dual Specificity Protein Phosphatase 3 (DUSP3), DUSP3 (gene 1845) (P51452 whole entry, looked up): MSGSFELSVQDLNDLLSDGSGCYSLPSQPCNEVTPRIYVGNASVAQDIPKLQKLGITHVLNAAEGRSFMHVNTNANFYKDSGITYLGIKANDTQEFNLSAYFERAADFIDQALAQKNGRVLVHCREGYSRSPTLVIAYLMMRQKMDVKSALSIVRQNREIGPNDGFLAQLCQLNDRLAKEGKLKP
Chain of human Esterase Plasma (ES), BCHE (gene 590) (P06276 whole entry, looked up): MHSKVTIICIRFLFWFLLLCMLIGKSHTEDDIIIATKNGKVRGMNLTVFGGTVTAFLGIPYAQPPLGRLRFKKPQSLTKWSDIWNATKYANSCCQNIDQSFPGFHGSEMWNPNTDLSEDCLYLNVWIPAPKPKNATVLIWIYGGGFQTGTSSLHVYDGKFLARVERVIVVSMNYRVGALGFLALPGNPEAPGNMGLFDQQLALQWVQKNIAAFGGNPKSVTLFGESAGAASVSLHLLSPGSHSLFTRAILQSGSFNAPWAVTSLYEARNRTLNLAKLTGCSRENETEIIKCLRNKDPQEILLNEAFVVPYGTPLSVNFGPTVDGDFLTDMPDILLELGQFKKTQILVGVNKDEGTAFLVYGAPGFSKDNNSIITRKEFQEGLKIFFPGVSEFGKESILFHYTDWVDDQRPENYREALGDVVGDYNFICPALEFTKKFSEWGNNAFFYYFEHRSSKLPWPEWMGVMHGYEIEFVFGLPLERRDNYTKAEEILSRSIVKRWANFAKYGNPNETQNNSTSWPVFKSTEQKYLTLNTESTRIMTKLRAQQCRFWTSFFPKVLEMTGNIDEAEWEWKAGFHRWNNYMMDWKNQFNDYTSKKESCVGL
Chain of human Ephrin type-A Receptor 1 (EphA1), EPHA1 (gene 2041) (P21709 whole entry, looked up): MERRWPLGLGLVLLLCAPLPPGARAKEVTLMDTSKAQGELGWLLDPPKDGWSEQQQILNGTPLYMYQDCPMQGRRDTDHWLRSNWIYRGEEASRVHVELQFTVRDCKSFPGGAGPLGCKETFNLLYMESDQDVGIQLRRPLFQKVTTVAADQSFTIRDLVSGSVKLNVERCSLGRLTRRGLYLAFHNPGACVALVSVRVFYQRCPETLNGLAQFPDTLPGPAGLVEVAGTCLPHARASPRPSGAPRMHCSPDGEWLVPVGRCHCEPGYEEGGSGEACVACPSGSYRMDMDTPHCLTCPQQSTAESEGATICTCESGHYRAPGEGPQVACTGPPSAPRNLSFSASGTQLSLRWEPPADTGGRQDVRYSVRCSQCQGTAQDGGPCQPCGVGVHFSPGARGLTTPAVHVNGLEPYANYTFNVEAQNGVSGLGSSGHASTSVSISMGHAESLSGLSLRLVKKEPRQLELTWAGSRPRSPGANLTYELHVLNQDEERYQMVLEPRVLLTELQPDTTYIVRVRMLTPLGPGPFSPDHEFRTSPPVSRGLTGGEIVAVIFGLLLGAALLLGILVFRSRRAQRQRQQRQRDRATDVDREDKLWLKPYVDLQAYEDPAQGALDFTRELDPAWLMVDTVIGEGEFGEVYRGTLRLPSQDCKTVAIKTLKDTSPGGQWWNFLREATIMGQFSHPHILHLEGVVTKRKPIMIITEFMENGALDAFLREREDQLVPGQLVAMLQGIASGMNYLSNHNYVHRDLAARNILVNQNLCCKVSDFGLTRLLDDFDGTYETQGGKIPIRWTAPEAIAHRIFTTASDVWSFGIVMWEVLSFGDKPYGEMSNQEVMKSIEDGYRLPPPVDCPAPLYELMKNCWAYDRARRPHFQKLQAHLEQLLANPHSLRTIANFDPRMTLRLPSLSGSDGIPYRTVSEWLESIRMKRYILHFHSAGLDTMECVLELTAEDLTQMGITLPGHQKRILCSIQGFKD
Chain of human Caspase 8 (CASP8), CASP8 (gene 841) (Q14790 whole entry, looked up): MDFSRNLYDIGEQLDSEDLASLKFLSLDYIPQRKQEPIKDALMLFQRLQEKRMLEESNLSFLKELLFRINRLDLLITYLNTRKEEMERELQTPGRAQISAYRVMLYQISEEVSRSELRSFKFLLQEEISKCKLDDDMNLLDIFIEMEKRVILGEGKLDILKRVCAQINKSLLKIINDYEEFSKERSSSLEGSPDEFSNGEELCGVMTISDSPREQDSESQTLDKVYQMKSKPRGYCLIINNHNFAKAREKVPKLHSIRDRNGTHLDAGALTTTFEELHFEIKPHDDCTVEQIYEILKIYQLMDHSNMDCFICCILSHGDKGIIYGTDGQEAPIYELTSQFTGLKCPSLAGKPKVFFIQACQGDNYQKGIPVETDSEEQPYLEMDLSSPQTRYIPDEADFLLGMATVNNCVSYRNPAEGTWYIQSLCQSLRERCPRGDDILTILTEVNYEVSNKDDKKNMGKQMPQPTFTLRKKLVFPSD
Chain of Glycogen synthase kinase-3 beta (Homo sapiens) (P49841 whole entry, looked up): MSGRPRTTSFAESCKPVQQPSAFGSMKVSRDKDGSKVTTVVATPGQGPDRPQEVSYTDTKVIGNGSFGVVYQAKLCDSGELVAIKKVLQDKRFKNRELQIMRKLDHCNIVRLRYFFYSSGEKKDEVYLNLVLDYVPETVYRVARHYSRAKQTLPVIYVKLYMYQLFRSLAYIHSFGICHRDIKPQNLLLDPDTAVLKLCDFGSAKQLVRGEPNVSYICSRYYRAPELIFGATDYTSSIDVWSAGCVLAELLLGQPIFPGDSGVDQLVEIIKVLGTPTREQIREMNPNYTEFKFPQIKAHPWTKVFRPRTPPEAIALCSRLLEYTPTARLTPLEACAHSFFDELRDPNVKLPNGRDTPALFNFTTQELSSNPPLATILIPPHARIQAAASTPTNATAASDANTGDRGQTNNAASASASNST
Chain of Mitogen-activated protein kinase 3 (Homo sapiens) (P27361 whole entry, looked up): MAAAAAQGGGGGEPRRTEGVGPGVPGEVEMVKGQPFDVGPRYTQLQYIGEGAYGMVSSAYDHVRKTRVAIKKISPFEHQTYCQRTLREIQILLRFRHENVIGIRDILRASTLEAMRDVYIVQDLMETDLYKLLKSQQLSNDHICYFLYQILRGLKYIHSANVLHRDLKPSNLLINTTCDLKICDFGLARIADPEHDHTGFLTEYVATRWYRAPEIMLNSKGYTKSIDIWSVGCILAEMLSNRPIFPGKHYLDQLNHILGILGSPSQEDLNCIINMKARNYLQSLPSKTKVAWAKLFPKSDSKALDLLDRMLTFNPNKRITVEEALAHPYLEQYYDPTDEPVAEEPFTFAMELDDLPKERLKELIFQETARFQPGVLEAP
Chain of human Elastase, ELANE (gene 1991) (P08246 whole entry, looked up): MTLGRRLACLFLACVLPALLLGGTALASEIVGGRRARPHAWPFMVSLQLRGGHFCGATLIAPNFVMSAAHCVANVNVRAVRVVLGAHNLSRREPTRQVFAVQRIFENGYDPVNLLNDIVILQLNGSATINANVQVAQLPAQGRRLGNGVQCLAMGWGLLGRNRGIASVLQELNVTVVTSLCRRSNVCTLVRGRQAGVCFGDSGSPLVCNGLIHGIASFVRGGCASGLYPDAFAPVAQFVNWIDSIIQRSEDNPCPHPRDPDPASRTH
Chain of human Caspase 4 (CASP4), CASP4 (gene 837) (P49662 whole entry, looked up): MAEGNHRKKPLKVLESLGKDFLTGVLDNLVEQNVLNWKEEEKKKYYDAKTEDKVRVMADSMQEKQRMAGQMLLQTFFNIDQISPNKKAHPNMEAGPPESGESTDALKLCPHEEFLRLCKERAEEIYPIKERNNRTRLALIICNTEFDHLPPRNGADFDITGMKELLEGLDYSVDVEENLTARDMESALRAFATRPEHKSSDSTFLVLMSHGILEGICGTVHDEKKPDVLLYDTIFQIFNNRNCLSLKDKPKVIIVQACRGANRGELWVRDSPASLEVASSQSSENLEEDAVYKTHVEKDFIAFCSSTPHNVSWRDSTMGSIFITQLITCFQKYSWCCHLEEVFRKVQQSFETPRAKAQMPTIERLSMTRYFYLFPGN
Chain of Histone deacetylase 3 (Homo sapiens) (O15379 whole entry, looked up): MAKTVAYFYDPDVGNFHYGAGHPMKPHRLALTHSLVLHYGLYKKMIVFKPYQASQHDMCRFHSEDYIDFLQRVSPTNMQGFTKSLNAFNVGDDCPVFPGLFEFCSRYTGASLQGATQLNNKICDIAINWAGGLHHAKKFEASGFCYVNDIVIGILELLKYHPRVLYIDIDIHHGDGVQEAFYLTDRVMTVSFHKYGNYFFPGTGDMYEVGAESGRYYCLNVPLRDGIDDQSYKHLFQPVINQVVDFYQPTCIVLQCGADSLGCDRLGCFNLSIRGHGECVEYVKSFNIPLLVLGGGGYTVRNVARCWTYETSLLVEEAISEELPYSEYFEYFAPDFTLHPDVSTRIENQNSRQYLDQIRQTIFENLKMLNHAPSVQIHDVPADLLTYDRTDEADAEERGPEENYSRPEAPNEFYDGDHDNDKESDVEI
Chain of human Matrix Metalloproteinase-7 (MMP7), MMP7 (gene 4316) (P09237 whole entry, looked up): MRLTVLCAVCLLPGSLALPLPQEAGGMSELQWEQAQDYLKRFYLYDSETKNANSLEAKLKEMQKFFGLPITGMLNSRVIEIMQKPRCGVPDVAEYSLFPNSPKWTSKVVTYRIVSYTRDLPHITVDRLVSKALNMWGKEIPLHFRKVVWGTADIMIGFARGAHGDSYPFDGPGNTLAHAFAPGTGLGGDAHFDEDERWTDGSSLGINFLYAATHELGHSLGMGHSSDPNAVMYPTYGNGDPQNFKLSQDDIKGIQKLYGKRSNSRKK
Chain of human FYN Proto-Oncogene, Src family Tyrosine Kinase (Fyn), FYN (gene 2534) (P06241 whole entry, looked up): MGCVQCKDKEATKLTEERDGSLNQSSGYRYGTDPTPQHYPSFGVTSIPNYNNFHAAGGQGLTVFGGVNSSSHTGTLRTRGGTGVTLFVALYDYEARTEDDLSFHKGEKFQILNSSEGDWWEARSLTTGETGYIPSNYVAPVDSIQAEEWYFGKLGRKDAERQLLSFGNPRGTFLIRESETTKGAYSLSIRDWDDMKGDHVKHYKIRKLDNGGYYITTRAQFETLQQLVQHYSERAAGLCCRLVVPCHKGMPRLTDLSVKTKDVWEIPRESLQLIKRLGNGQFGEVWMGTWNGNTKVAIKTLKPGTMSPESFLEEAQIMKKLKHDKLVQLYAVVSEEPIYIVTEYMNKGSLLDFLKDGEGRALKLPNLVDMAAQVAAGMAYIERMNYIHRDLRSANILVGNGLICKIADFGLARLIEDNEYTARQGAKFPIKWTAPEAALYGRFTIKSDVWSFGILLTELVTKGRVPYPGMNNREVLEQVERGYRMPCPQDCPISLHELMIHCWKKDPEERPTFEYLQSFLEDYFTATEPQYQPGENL

Take `Cc1ncc([C@@H](CCCCCCc2ccc3c(n2)NCCC3)CC(=O)O)cn1`: the molecule was classed as inactive in assay [1], in assay [2] and in [3].
Regarding `CCCC(CCC)C(=O)O`, the call (with CDK2 (gene 1017); in assay [4]; in [2]; in assay [5]; in assay [6]) was inactive.
In the case of `COc1cc2c(c(OC)c1OC)-c1ccc(OC)c(=O)cc1[C@@H](NC(C)=O)CC2`, the AC50 in assay [7] was 0.485 µM (active); in assay [10], 25.7 µM (active). Moreover, the molecule was called inactive in [8] and in assay [9].
In the case of `CCCCCCCCN(C)C`, the molecule was called inactive in assay [8], in assay [11] and in assay [12].
For the molecule `CCCCCCCCCCCCCCCCOS(=O)(=O)O`, the call in [13] was inactive. Also, the concentration at half-maximal activity (AC50) in [14] is 4.2 µM (active).
For the molecule `CCn1nc(C)c2c1C(=O)NCC(c1ccc(O)cc1)=N2`, the outcome in assay [14] and in assay [11] was inactive.
Turning to `CC(C)CC(C)O` (stereo unspecified), in assay [7], the AC50 is 8.65 µM (active).
`CCCCN1C(=O)[C@@H]([C@H](O)C2CCCCC2)NC(=O)C12CCN(Cc1ccc(Oc3ccc(C(=O)O)cc3)cc1)CC2`: the half-maximal activity concentration (AC50) in [13] was 14.8 µM (active).
For `O=c1[nH]cnc2c1ncn2[C@H]1CC[C@@H](CO)O1`, in the assay with CDK2 (gene 1017), the AC50 was 25 µM (active). Further, the outcome in assay [15], in assay [12], in assay [9], in assay [2] and in assay [6] was inactive.
Regarding `CC[C@H](C)C(=O)O[C@H]1C[C@H](O)C=C2C=C[C@H](C)[C@H](CC[C@@H](O)C[C@@H](O)CC(=O)O)[C@H]21`, the molecule was classed as inactive in assay [8], in assay [6] and in [16].
For `CCCCCCOC(=O)CC(CC(=O)OCCCCCC)(OC(=O)CCC)C(=O)OCCCCCC`, the call in [13] and in assay [14] was inactive.
Regarding `COc1cc(C(C)C)c2c(c1)S(=O)(=O)N(COc1cc(=O)n3cccc(OCCN4CCCCC4)c3n1)C2=O`, the AC50 in [14] was 0.0341 µM (active).
In the case of `OCc1c[nH]c2ccccc12`, the concentration at half-maximal activity (AC50) in assay [13] is 19.5 µM (active) and 15.4 µM (active); in assay [11], 15.3 µM (active) and 19.1 µM (active). For the same molecule, in assay [12], the result was inactive.

As a reminder, the AC50 is the concentration giving half of the maximal activity seen.
